The record followed here is PubChem BioAssay (Tox21).

Records with an inconclusive call do not appear. A call without a number means that no potency is given here. Active and inactive are the calls of the source. The call rests on the fitted dose curve; in most records, active means well fitted activation curve with a large enough effect in the signal ratio in the repeat runs, with a control signal flat (not every such curve was filed as active); inconclusive means weak or mixed curves, or effect the other way; inactive means no such curve, though single readings can be large or run the other way; the % refers to the signal ratio.
Potency means the concentration at half of the fitted maximal effect.

For the assay, the target named is Androgen receptor (Homo sapiens) (UniProt P10275). The assay can be described thus: qHTS assay to identify small molecule agonists of the androgen receptor (AR) signaling pathway (AID 743036). As to conditions: HEK293 AR-UAS-bla GripTite, beta-lactamase FRET ratio, 16 h; series mostly up to 62.4 µM. The text has this: U.S. Tox21 Program National Center for Advancing Translational Sciences [NCATS] NIH Chemical Genomics Center [NCGC] U.S. Environmental Protection Agency [EPA] National Institutes of Environmental Health Sciences [NIEHS] National Toxicology Program [NTP] U.S. Food and Drug Administration [FDA] Tox21 Assay Overview: Androgen receptor (AR), a nuclear hormone receptor, plays a critical role in AR-dependent prostate cancer and other androgen related diseases. Endocrine disrupting chemicals (EDCs) and their interactions with steroid hormone receptors like AR may cause disruption of normal endocrine function as well as interfere with metabolic homeostasis, reproduction, developmental and behavioral functions. To identify the compounds that activate AR signaling, GeneBLAzer AR-UAS-bla-GripTite cell line (Invitrogen, Carlsbad, CA, USA) containing a beta-lactamase reporter gene under the control of an Upstream Activator Sequence (UAS) stably integrated into HEK293 cells was used to screen the Tox21 10K compound library.
Chain of Androgen receptor (Homo sapiens) (P10275 whole entry, looked up): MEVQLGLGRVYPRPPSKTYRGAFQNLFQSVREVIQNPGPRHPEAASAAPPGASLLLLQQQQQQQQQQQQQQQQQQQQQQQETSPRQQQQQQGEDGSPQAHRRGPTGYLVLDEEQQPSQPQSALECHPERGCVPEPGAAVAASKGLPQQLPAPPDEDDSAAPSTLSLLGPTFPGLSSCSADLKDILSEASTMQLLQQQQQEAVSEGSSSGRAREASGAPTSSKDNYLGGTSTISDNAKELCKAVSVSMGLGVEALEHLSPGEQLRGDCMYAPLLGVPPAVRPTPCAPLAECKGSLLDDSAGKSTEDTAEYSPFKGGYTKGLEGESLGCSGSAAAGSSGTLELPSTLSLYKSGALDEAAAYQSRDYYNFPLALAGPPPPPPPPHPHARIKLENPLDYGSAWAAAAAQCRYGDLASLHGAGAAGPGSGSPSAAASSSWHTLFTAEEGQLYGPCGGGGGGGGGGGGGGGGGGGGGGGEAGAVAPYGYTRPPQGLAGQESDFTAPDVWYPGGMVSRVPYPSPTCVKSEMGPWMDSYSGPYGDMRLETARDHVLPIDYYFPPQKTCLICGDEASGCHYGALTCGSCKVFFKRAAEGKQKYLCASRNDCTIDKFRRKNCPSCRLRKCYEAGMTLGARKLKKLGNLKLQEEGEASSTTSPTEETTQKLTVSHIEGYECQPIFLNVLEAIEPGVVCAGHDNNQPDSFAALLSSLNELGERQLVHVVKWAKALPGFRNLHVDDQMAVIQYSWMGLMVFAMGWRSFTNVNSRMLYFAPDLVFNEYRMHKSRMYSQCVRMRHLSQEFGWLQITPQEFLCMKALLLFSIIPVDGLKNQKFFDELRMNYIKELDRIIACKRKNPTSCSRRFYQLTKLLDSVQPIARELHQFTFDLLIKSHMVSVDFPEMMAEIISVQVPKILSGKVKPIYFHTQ
Tox21 Assay Protocol Summary: AR-bla cells were dispensed at 2,000 cells/6 uL/well of assay medium into black wall/clear-bottom 1536-well plates using a Multidrop Combi (ThermoFisher Scientific, Waltham, MA) dispenser. After the assay plates were incubated at 37C and 5% CO2 for 4 h, 23 nL of compounds dissolved in DMSO, positive controls or DMSO only was transferred to the assay plate by a Pintool station (Kalypsys, San Diego, CA). The plates were incubated at 37C and 5% CO2 for 16 h. Then 1 uL of LiveBLAzerTM B/G FRET substrate was added using a Bioraptr Flying Reagent Dispenser (FRD) workstation (Beckman Coulter, Indianapolis, IN, USA). The plates were incubated at room temperature for 2 h, and fluorescence intensity was measured by an Envision plate reader (PerkinElmer, Shelton, CT).
(In general: Quantitative high-throughput screening tests each substance at several concentrations.)
With `C[N+]1(C)CCCCC1COC(=O)C(O)(c1ccccc1)c1ccccc1` (stereo not given), the Potency result is “inactive”.

`C[C@@H](Cc1ccccc1)N(C)C`: the Potency entry is “inactive”.

Turning to `C[C@@H]1[C@H](O)[C@@H](C)/C=C/C=C/CC/C=C/C=C/C=C/C=C/[C@H](O[C@H]2O[C@@H](C)[C@H](O)[C@@H](N)[C@H]2O)CC2O[C@](O)(C[C@@H](O)[C@H](O)CC[C@@H](O)C[C@@H](O)C[C@@H](O)CC(=O)O[C@H]1C)C[C@H](O)[C@H]2C(=O)O`, the Potency result was “inactive”.

Take `CN1CCCC(=C(c2cccs2)c2cccs2)C1`: the Potency result is “inactive”.

For the compound `CN1CC[C@@]23CCCC[C@@H]2[C@@H]1Cc1ccc(O)cc13`, the Potency entry is “inactive”.

Consider `NC(=O)CN1CC(O)CC1=O` (stereo not given), for which the Potency entry is “inactive”.

On to `CC(C)CCC(=O)O[C@H]1CC[C@H]2[C@@H]3CCC4=CC(=O)CC[C@]4(C)[C@H]3CC[C@]12C`, for which the Potency was 10.7 nM (active).

On to `O=c1ccc2cc(O[C@@H]3O[C@H](CO)[C@@H](O)[C@H](O)[C@H]3O)c(O)cc2o1`, for which the Potency was 9100 nM (active).

With `O=C(O)CCCO`, the Potency entry is “inactive”.

`Cc1ccccc1-n1c(CF)nc2ccc(N)cc2c1=O`: the Potency result was “inactive”.

In the case of `CCC(=O)O[C@]1(c2ccccc2)CCN(C)C[C@H]1C`, the Potency entry is “inactive”.

Take `CCCCNC(C)(C)[P+](=O)O`: the Potency result was “inactive”.

In the case of `C=CCC1(C(C)CCC)C(=O)N=C(S)NC1=O` (stereo not given), the Potency result was “inactive”.

Regarding `CCCCCc1cc(O)c2c(c1)OC(C)(C)[C@@H]1CCC(C)=C[C@@H]21`, the Potency entry was “inactive”.

For `NCC(O)c1cccc(O)c1` (stereo not given), the Potency entry is “inactive”.

Consider `COC(=O)[C@H]1[C@@H](OC(=O)c2ccccc2)C[C@@H]2CC[C@H]1N2C`, for which the Potency result was “inactive”.

For `C[C@]12CCC(=O)C=C1C=C[C@@H]1[C@@H]2CC[C@@]2(C)[C@H]1CC[C@@]2(O)CCC(=O)O`, the Potency was 3620 nM (active).

With `Cc1nnc2n1-c1sc(Br)cc1C(c1ccccc1Cl)=NC2`, the Potency result was “inactive”.

As to `CCCCCN(C)CCC(O)(P(=O)(O)O)P(=O)(O)O`, the Potency result is “inactive”.

In the case of `O=C1CCCCC1CN1CCCCC1` (stereo not given), the Potency entry was “inactive”.

In the case of `CCN(CC)C(=O)N[C@H]1C[C@@H]2c3cccc4[nH]cc(c34)C[C@H]2N(C)C1`, the Potency result was “inactive”.

As for `C[C@@H](N)C(=O)c1ccccc1`, the Potency entry was “inactive”.

As for `C[C@@H]1[C@@H]2Cc3ccc(O)cc3[C@@]1(C)CCN2CC1CC1`, the Potency entry was “inactive”.

Regarding `C=CCN1CC[C@]23c4c5ccc(O)c4O[C@H]2[C@@H](O)C=C[C@H]3[C@H]1C5`, the Potency result was “inactive”.

Take `O=C1CCO1`: the Potency result is “inactive”.

As to `Clc1ccc2c(c1)C(c1ccccc1)=NCc1nncn1-2`, the Potency result is “inactive”.

In the case of `CNC(C)CC1CCCCC1` (stereo not given), the Potency result was “inactive”.

`O=C1Nc2ccc(Cl)cc2C(c2ccccc2Cl)=NC1O` (stereo not given): the Potency entry is “inactive”.

With `CC1(C)S[C@@H]2[C@H](N)C(=O)N2[C@H]1C(=O)O`, the Potency result was “inactive”.

Regarding `O=C1CN(O)C(c2ccccc2)=c2cc(Cl)ccc2=N1`, the Potency entry is “inactive”.

Turning to `C[C@]12CC[C@H]3[C@@H](CCC4=C(Cl)C(=O)CC[C@@]43C)[C@@H]1CC[C@@H]2O`, the Potency is 3 nM (active).

Regarding `CCOC(=O)C(O)(c1ccc(Cl)cc1)c1ccc(Cl)cc1`, the Potency entry is “inactive”.

In the case of `COC(=O)[C@@H]1[C@H]2CC[C@@H](C[C@H]1OC(=O)c1ccccc1)N2C`, the Potency entry is “inactive”.

As to `CCCC(=O)OC(C(Cl)(Cl)Cl)P(=O)(OC)OC` (stereo not given), the Potency entry was “inactive”.

Take `C[C@]12C[C@H]3S[C@H]3C[C@@H]1CC[C@@H]1[C@@H]2CC[C@]2(C)[C@@H](O)CC[C@@H]12`: the Potency was 3.2 nM (active).
